Results taken from article PMC5540273 (PLoS ONE, 2017).

What was measured:
Details in all cases: concentration: 1 μM, replicates: in singlicate; n = 1
CLK2 = test system: CLK2
CLK3 = test system: CLK3
CLK4 = test system: CLK4
CSF1R-autoinhibited = test system: CSF1R-autoinhibited
CSF1R = test system: CSF1R
CSK = test system: CSK
CSNK1A1L = test system: CSNK1A1L
CSNK1A1 = test system: CSNK1A1
CSNK1D = test system: CSNK1D
CSNK1E = test system: CSNK1E
CSNK1G1 = test system: CSNK1G1
CSNK1G2 = test system: CSNK1G2
CSNK1G3 = test system: CSNK1G3
CSNK2A1 = test system: CSNK2A1
CSNK2A2 = test system: CSNK2A2
CTK = test system: T1, CTK
T1 construct: gene MATK

DAPK1 = test system: DAPK1
DAPK2 = test system: DAPK2
DAPK3 = test system: DAPK3
DCAMKL1 = test system: T2, DCAMKL1
T2 construct: gene DCLK1
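Also: KINOMEscan kinase panel screen.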

Row | Compound | %Inh (CLK2) [%] | %Inh (CLK3) [%] | %Inh (CLK4) [%] | %Inh (CSF1R-autoinhibited) [%] | %Inh (CSF1R) [%] | %Inh (CSK) [%] | %Inh (CSNK1A1L) [%] | %Inh (CSNK1A1) [%] | %Inh (CSNK1D) [%] | %Inh (CSNK1E) [%] | %Inh (CSNK1G1) [%] | %Inh (CSNK1G2) [%] | %Inh (CSNK1G3) [%] | %Inh (CSNK2A1) [%] | %Inh (CSNK2A2) [%] | %Inh (CTK) [%] | %Inh (DAPK1) [%] | %Inh (DAPK2) [%] | %Inh (DAPK3) [%] | %Inh (DCAMKL1) [%]
1 | COC(=O)Nc1nc2cc(Oc3ccc(NC(=O)Nc4cccc(SC)c4)cc3)ccc2[nH]1.Cl [GW697999] | 32 | 23 | 24 | 53 | 99.6 | 0 | 6 | 0 | 17 | 22 | 6 | 0 | 1 | 0 | 0 | 0 | 0 | 43 | 1 | 21
2 | O=C1NC(=O)C(c2ccccc2Cl)=C1Nc1cccc(Cl)c1 [SB-342409] | 73 | 7 | 28 | 0 | 33 | 0 | 9 | 0 | 16 | 17 | 14 | 0 | 26 | 0 | 0 | 24 | 0 | 0 | 15 | 13
3 | CN1CCN(Cc2ccc(NC(=O)Nc3ccc(N(C)c4ccnc(Nc5ccc(CS(C)(=O)=O)cc5)n4)cc3)cc2)CC1.Cl [GW827654] | 0 | 31 | 0 | 94.7 | 100 | 47 | 0 | 30 | 15 | 30 | 0 | 0 | 0 | 100 | 22 | 16 | 8 | 0 | 0 | 44
4 | Fc1cc(Cl)ccc1Nc1ccnc2cc(-c3ccc(CN4CCOCC4)o3)ccc12 [GW560109] | 0 | 0 | 15 | 7 | 94.2 | 33 | 0 | 11 | 19 | 4 | 7 | 0 | 7 | 0 | 86 | 28 | 0 | 0 | 10 | 12
5 | NCCC(NC(=O)c1cc(Br)c(-c2ccnc3[nH]ccc23)s1)c1ccccc1.O=C(O)C(F)(F)F.O=C(O)C(F)(F)F (stereo not shown) [GSK1307810] | 37 | 54 | 46 | 43 | 18 | 0 | 71 | 93.9 | 94.1 | 94.1 | 83 | 99 | 99.2 | 98.9 | 94.7 | 0 | 6 | 28 | 29 | 25
6 | Cl.N#CCc1ccc(Nc2nccc(Nc3ccc(Oc4ccccc4)cc3)n2)cc1 [GW639905] | 9 | 0 | 3 | 7 | 35 | 31 | 0 | 0 | 0 | 8 | 1 | 0 | 8 | 0 | 9 | 28 | 0 | 60 | 40 | 12
7 | CN(C)CCOc1ccc(-c2cc(-c3ccc(Cl)c(O)c3)c(-c3ccncc3)[nH]2)cc1.Cl.Cl [SB-684387] | 1 | 5 | 3 | 30 | 5 | 7 | 2 | 23 | 77 | 94.6 | 36 | 0 | 37 | 24 | 32 | 3 | 14 | 0 | 22 | 21
8 | Nc1ncnc2scc(-c3ccc(NC(=O)Cc4cc(F)ccc4F)cc3)c12.O=C(O)C(F)(F)F [SB-731254-M] | 0 | 14 | 12 | 79 | 100 | 9 | 6 | 15 | 29 | 0 | 26 | 36 | 40 | 13 | 14 | 67 | 0 | 100 | 100 | 27
